This passage reports inhibition results from PubChem BioAssay AID2315 (National Center for Advancing Translational Sciences (NCATS), 2010).

Hit rate of the full screen: of about 290,000 compounds, about 27,000 (9.3%) were called active. The full list was thinned out, with actives kept by preference. Unmarked numbers belong to inactive results. Rule as the data show it: active = inhibition mostly above about 28% (no sharp cut-off); inactive = mostly below about 43%.

The nature of this assay: A qHTS for Small Molecule Inhibitors of Shiga Toxin. Also: 0% is about no effect. The conditions noted are these: Vero cells, Shiga toxin protein synthesis inhibition reporter; at 38.7 µM, active compounds read high. Background: Quantitative high-throughput screening tests each substance at several concentrations.
For orientation: inhibition means the drop in the measured response relative to a control, in per cent. Regarding `COc1ccc(NC(=O)CCn2ccnc2)c(OC)c1`, the inhibition is -6.3%.
In the case of `Cc1ccccc1C(=O)NC(=S)Nc1ccc(N2CCN(C(=O)c3ccccc3)CC2)cc1` it was -15.7%.
Take `CN(C)c1ccnc2sc3c(=O)n(Cc4ccccc4)cnc3c12`: the inhibition was -12.3%.
In the case of `O=C(Nc1ccc(S(=O)(=O)N2CCOCC2)cc1)c1ccc2ncsc2c1` it was 64.5% (active); in that of `C/C(=N\NC(=O)c1cc(-c2ccc(O)cc2)nc2ccccc12)c1cccnc1`, 6.02%; in that of `COc1c(C(C)C)oc2cc3oc(=O)ccc3cc12`, 34%.
In the case of `Cc1ccc(Cc2cnc(NC(=O)/C(C#N)=C/c3ccc(-c4cccc([N+](=O)[O-])c4)o3)s2)cc1` it was 19.7%; in that of `CCN(CC)c1ccc(/C=N/NC(=O)c2cnccn2)c(O)c1`, 62.2% (active); in that of `O=C(c1ccc(Br)o1)N1CCN(CCOc2ccccc2)CC1`, -4.41%.
For the compound `CCNc1c(NS(=O)(=O)c2ccc(C3CCCCC3)cc2)c(=O)oc2ccccc12`, the inhibition is -11.4%.
The same measure for `COc1cc(-c2c(-c3ccc4c(c3)OCO4)noc2C)ccc1F`: 48.8% (active); for `COc1ccc(C(C(=O)NCC2CCCO2)N(C(=O)Cn2nnc3ccccc32)c2ccc(NC(C)=O)cc2)cc1OC` (stereo not drawn): -9.93%.
In the case of `COc1ccccc1-c1sc2ccccc2c1-c1ccc(C(C)=O)cc1`, the inhibition was 24.8% (active).
The same measure for `CCOC(=O)Cc1csc(NC(NC(=O)OCC)(C(F)(F)F)C(F)(F)F)n1`: -12.7%; for `COc1ccc(NC(=S)N2CCc3cc(OC)c(OC)cc3C2)cc1`: 11.3%; for `O=[N+]([O-])c1ccccc1/C=C/CN1CCCC(CO)C1` (stereo not drawn): -4.92%.
In the case of `S=c1[nH]nc(Nc2ccccc2)s1` it was -13.5%; in that of `CCS(=O)(=O)N1Cc2ccccc2CC1C(=O)Nc1nc2ccc(F)cc2s1` (stereo not drawn), 99.4% (active); in that of `Cn1c(=O)c2sccc2n(Cc2ccc(Br)cc2)c1=O`, 22.9%.
`O=C(Cc1ccccc1)Nc1cccc(C(=O)N/N=C/c2ccco2)c1`: the inhibition was 23.9%.
In the case of `O=C(O)CC/C(=N\NC(=O)c1ccc(F)cc1)c1ccc(Br)cc1` it was 57.9% (active).
In the case of `Cc1ccc(NC(=O)c2cccnc2C(=O)Nc2ccc(C)cc2)cc1` it was 20.9%; in that of `CCOC(=O)N1CCN(C(=O)C2CCN(S(=O)(=O)c3cc(Cl)ccc3OCC)CC2)CC1`, -12.3%.
For `C/C(=N/NC(=S)Nc1ccccc1)c1ccc2c(c1)OCO2`, the inhibition is 67.4%.
Regarding `COc1ccc(F)cc1S(=O)(=O)Nc1ccc2c(c1)OCO2`, the inhibition is -6.49%.
In the case of `O=C(NCCOc1ccccc1)c1ccccc1` it was 42.2%.
With `O=C(NCCS(=O)(=O)N1CCN(c2ccccc2F)CC1)c1ccc(Br)o1`, the inhibition was -0.576%.
Consider `c1cncc(-c2nnc3n2C2(CCCCC2)Cc2ccccc2-3)c1`, for which the inhibition is -14.6%.
The same measure for `CC(=O)c1sc(NC(=O)c2cccc3ccccc23)nc1C`: 31.4%.
The same measure for `CCCC(=O)Nc1ccc2c(c1)nc(CCNC(=O)c1ccco1)n2C`: -1.85%; for `O=C(O)c1cccc(N=NN2CCCCCC2)c1`: 139% (active).
The same measure for `O=C(Oc1ccccc1C(=S)N1CCCCC1)c1cc([N+](=O)[O-])cc([N+](=O)[O-])c1`: 13%; for `COc1ccc(-c2cc(=O)oc3cc(OC(C)C(=O)NCC4CCC(C(=O)O)CC4)ccc23)cc1` (stereo not drawn): -4.72%.
Regarding `O=C(c1ccccc1)c1ccc(OCC(O)CN2CCCC2)cc1` (stereo not drawn), the inhibition was 2.19%.
In the case of `Cc1cccc(NC(=O)c2ccc([N+](=O)[O-])o2)c1` it was 55.5% (active); in that of `COc1cc(CNc2ncn[nH]2)ccc1OCc1ccccc1C`, 67.9% (active).
With `CCOc1ccc(C(=O)CCN2CCOCC2)cc1`, the inhibition is -2.09%.
`Cc1ccc(NC(=O)c2ccc(CSc3ncnc4nc[nH]c34)cc2)c(C)c1`: the inhibition was 39%.
Consider `O=C(Oc1cccc(NC2=NS(=O)(=O)c3ccccc32)c1)c1ccncc1`, for which the inhibition was 2.4%.
The same measure for `O=C(Nc1nc(-c2ccc(-c3ccccc3)cc2)cs1)c1cnccn1`: 34.8% (active); for `CC1CCCCC1NC(=O)CSc1nnc(-c2ccncc2)n1CCCN(C)C` (stereo not drawn): -1.04%; for `c1ccc(-c2nccc(-c3ccc(-n4cnc5ccccc54)cc3)n2)nc1`: -13.3%.
The same measure for `O=C(CCCCCn1c(=S)[nH]c2cc3c(cc2c1=O)OCO3)N1CCN(c2ccc(F)cc2)CC1`: -1.92%.
The same measure for `O=C(Nc1ccc2c(c1)OCCO2)c1ccc(Cl)c(S(=O)(=O)N2CCCCC2)c1`: 147% (active); for `COc1ccc(CCCc2nnc(SCc3nc4ccccc4c(=O)[nH]3)n2C)cc1`: -10.2%.
`O=C(CP(=O)(c1ccccc1)c1ccccc1)N1CCOCC1`: the inhibition is -5.31%.
The same measure for `O=C(NC1CCCCC1)c1cc(C2CC2)on1`: 108% (active).
Consider `Cc1nnc(SCC(=O)Nc2cccc(N)c2)n1-c1ccccc1`, for which the inhibition is 4.15%.
The same measure for `Cc1ccc(C(=O)NC(=S)Nc2ccc(N3CCOCC3)cc2)cc1`: 30%; for `Cc1cc(NC(=O)CSc2nc(=O)cc(N)n2-c2ccc(F)cc2)no1`: 9.91%; for `Cc1cccc(COc2ccccc2/C=N/Nc2ccc([N+](=O)[O-])cc2)c1`: -8.03%.
In the case of `O=CN1CCN(C2CC(=O)N(c3ccc4c(c3)OCO4)C2=O)CC1` (stereo not drawn) it was 19.5%; in that of `Cc1nn(C(=O)c2ccoc2C)c(N)c1-c1ccccc1`, 131% (active).
The same measure for `Cn1cc(C(=O)NCc2ccccc2F)cn1`: 14.6%; for `COc1ccc(S(=O)(=O)N2CCOCC2)cc1C(=O)Nc1nc2ccccc2s1`: -1.04%.
Take `NC(=O)c1cc(S(=O)(=O)NCCCc2ccco2)cs1`: the inhibition was 19.4%.
Turning to `Cc1ccc2nc(SCC(=O)NC3CCCC3)[nH]c2c1`, the inhibition is -2.14%.
In the case of `O=S(=O)(c1cccc(-c2cn3ccccc3n2)c1)N1CCCC1` it was 16.7%.
In the case of `COc1ccc(-n2c(O)c(C(C)=Nc3ccc4c(c3)CCC4)c(=O)[nH]c2=O)cc1` it was -5.66%; in that of `Cc1cccc(OCCC(=O)Nc2ccccc2C(N)=O)c1`, 5.43%; in that of `CC(=O)N1CCN(CC(C)(C)NS(=O)(=O)c2ccc(C)cc2)CC1`, -4.99%.
The same measure for `CC(=O)c1cnc(-c2ccccc2)s1`: 59% (active); for `CCCCCCCCC(=O)NCCOc1ccccc1`: -16.7%.
Take `Cc1ccc(C)c(NC(=S)NNC(=O)c2csc(C)c2)c1`: the inhibition is 22.3% (active).
The same measure for `CCOc1ccc(C(CC(=O)O)NC(=O)Cc2ccccc2)cc1OC` (stereo not drawn): -3.82%; for `CCC(C)(C)n1nnnc1C(c1ccc(OC)c(OC)c1)N1CCN(C(=O)c2ccco2)CC1` (stereo not drawn): -11.9%; for `COc1ccccc1C(C)NC(=O)Cc1ccsc1` (stereo not drawn): -7.47%.
In the case of `COc1cc2c(cc1/C=C1/NC(=O)N(c3ccccc3)C1=O)OCO2` it was 24.2%; in that of `CCc1c(C)c2ccc(OC3CCCCC3=O)cc2oc1=O` (stereo not drawn), 28%.
In the case of `O=C1CN(C(=O)c2ccccc2F)C(c2ccc(F)cc2)c2cc(F)ccc2N1` (stereo not drawn) it was 18%; in that of `Cc1noc(C)c1CSCC(=O)N(CCC(C)C)c1c(N)n(Cc2ccccc2)c(=O)[nH]c1=O`, 6.62%.
Regarding `O=CN1CCN(C(=O)c2ccc3c(c2)OCO3)CC1`, the inhibition is 2.8%.
In the case of `O=c1ccc(-c2ccc(S(=O)(=O)Nc3ccccc3)o2)n[nH]1` it was -5.64%; in that of `Cc1c(C)c2c(OCC(=O)NCCCO)cc3c(c2oc1=O)CCC(C)(C)O3`, -7.03%; in that of `CCN(CC)CCCSc1nc2ccccc2s1`, 47.9%.
The same measure for `CCCCNC(=O)c1ccccc1NC(=O)C1=C(C)OCCS1`: 1.7%; for `COc1ccc(CSc2nnnn2-c2ccc(C(=O)O)cc2)cc1`: -2.72%; for `Cc1cc(NS(=O)(=O)c2ccc(NC(=O)C(C)Oc3cccc(C)c3C)cc2)nc(C)n1` (stereo not drawn): 1.79%.
In the case of `C=CCOC(=O)C1=C(C)NC(C)=C(C(=O)OCC=C)C1c1cccs1` it was 86.3% (active); in that of `Cc1ccc(C(=O)NNc2ncnc3ccccc23)cc1`, 76.1% (active); in that of `C/C(=N\NC(=O)c1ccccc1C)c1ccc(N2CCOCC2)cc1`, 40.6%.
Turning to `C/C(=N/NC(=O)c1ccc(NC(=O)c2ccc(F)cc2)cc1)c1ccccc1`, the inhibition was 30%.
In the case of `O=C(CSc1nc2ccccc2[nH]1)N/N=C/C=C\c1ccccc1[N+](=O)[O-]` it was 30.8%; in that of `COc1ccc(N2CCN(C3CCCCC3NS(=O)(=O)c3ccccc3)CC2)cc1` (stereo not drawn), -5.29%.
The same measure for `COc1ccccc1/C=N\Nc1cc(C)nc(-n2nc(C)cc2C)n1`: -8.59%; for `O=C(Cc1ccccc1)N/N=C/c1ccc(Cl)cc1Cl`: 6.24%; for `CC(C)NC(=O)c1ccc(Cl)cc1Cl`: 8.65%.
In the case of `CCOc1c(CNCc2ccc(C(=O)O)cc2)cccc1OC` it was 11.6%.
As for `CC(C)C(NC(=O)c1ccc(Cl)cc1)C(=O)O` (stereo not drawn), the inhibition was -21.4%.
In the case of `O=C(N/N=C/c1cccnc1)c1cc2ccccc2cc1O` it was 87.2% (active); in that of `Cc1ccc([N+](=O)[O-])cc1S(=O)(=O)N1CCCN(C)CC1`, -3.46%.
In the case of `CCCc1nn2c(=O)cc(CSCC(=O)Nc3cccc(C)c3)nc2s1` it was 9.11%; in that of `COc1ccc(C)cc1NC(=O)c1ccc(-c2ccc(C(C)=O)cc2)o1`, -2.76%.
